Assay results published in the supplement of paper PMC6897291.
Structures can show the parent of a compound that is named as a salt.

Tests used:
RIVA [1] = test: growth inhibition by drug plus 177Lu-lilotomab satetraxetan (1 - RLU/untreated control) (fraction); higher = stronger inhibition; conditions: 177Lu-lilotomab satetraxetan 0.5 ug/ml
How it was run: (§1)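 With or without 18 h pretreatment by a radiolabelled anti-CD37 antibody conjugate (~600 MBq/mg; 0.5 µg/ml RIVA, 1 µg/ml U-2932), RIVA and U-2932 cells were washed and plated at 3,000 cells/well. Pre-printed compound doses were 10/100 nM for RIVA and 10/1,000 nM for U-2932. Growth inhibition uses RealTime-Glo RLU relative to the untreated no-drug wells. The calculation is 1 − RLU/mean of 48 such wells per plate, with reads daily from day 3 after 1 h at 37°C.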

U-2932 [2] = test: growth inhibition by drug alone (1 - RLU/untreated control) (fraction); higher = stronger inhibition; conditions: 177Lu-lilotomab satetraxetan 0 ug/ml
How it was run: as §1

RIVA [3] = test: as above; conditions: 177Lu-lilotomab satetraxetan 0 ug/ml
How it was run: as §1

U-2932 [4] = test: growth inhibition by drug plus 177Lu-lilotomab satetraxetan (1 - RLU/untreated control) (fraction); higher = stronger inhibition; conditions: 177Lu-lilotomab satetraxetan 1 ug/ml
How it was run: as §1

SMILES	growth inhibition by drug plus 177Lu-lilotomab satetraxetan (RIVA [1]; 100 nM, time (day): 5)	growth inhibition by drug plus 177Lu-lilotomab satetraxetan (RIVA [1]; 100 nM, time (day): 6)	growth inhibition by drug alone (U-2932 [2]; 10 nM, time (day): 3)	growth inhibition by drug alone (U-2932 [2]; 10 nM, time (day): 4)	growth inhibition by drug alone (U-2932 [2]; 10 nM, time (day): 5)	growth inhibition by drug alone (U-2932 [2]; 10 nM, time (day): 6)	growth inhibition by drug alone (U-2932 [2]; 1000 nM, time (day): 3)	growth inhibition by drug alone (U-2932 [2]; 1000 nM, time (day): 4)	growth inhibition by drug alone (U-2932 [2]; 1000 nM, time (day): 5)	growth inhibition by drug alone (U-2932 [2]; 1000 nM, time (day): 6)	growth inhibition by drug alone (RIVA [3]; 10 nM, time (day): 3)	growth inhibition by drug alone (RIVA [3]; 10 nM, time (day): 4)	growth inhibition by drug alone (RIVA [3]; 10 nM, time (day): 5)	growth inhibition by drug alone (RIVA [3]; 10 nM, time (day): 6)	growth inhibition by drug alone (RIVA [3]; 100 nM, time (day): 3)	growth inhibition by drug alone (RIVA [3]; 100 nM, time (day): 4)	growth inhibition by drug alone (RIVA [3]; 100 nM, time (day): 5)	growth inhibition by drug alone (RIVA [3]; 100 nM, time (day): 6)	growth inhibition by drug plus 177Lu-lilotomab satetraxetan (U-2932 [4]; 10 nM, time (day): 3)	growth inhibition by drug plus 177Lu-lilotomab satetraxetan (U-2932 [4]; 10 nM, time (day): 4)	growth inhibition by drug plus 177Lu-lilotomab satetraxetan (U-2932 [4]; 10 nM, time (day): 5)	growth inhibition by drug plus 177Lu-lilotomab satetraxetan (U-2932 [4]; 10 nM, time (day): 6)	growth inhibition by drug plus 177Lu-lilotomab satetraxetan (U-2932 [4]; 1000 nM, time (day): 3)	growth inhibition by drug plus 177Lu-lilotomab satetraxetan (U-2932 [4]; 1000 nM, time (day): 4)	growth inhibition by drug plus 177Lu-lilotomab satetraxetan (U-2932 [4]; 1000 nM, time (day): 5)	growth inhibition by drug plus 177Lu-lilotomab satetraxetan (U-2932 [4]; 1000 nM, time (day): 6)	growth inhibition by drug plus 177Lu-lilotomab satetraxetan (RIVA [1]; 10 nM, time (day): 3)	growth inhibition by drug plus 177Lu-lilotomab satetraxetan (RIVA [1]; 10 nM, time (day): 4)	growth inhibition by drug plus 177Lu-lilotomab satetraxetan (RIVA [1]; 10 nM, time (day): 5)	growth inhibition by drug plus 177Lu-lilotomab satetraxetan (RIVA [1]; 10 nM, time (day): 6)	growth inhibition by drug plus 177Lu-lilotomab satetraxetan (RIVA [1]; 100 nM, time (day): 3)	growth inhibition by drug plus 177Lu-lilotomab satetraxetan (RIVA [1]; 100 nM, time (day): 4)
CC(=O)O[C@]1(C(C)=O)CC[C@H]2[C@@H]3C[C@H](C)C4=CC(=O)CC[C@]4(C)[C@H]3CC[C@@]21C [Medroxyprogesterone acetate]	0.409	0.427																														
COC(=O)C1=C(C)NC(C)=C(C(=O)OCCCN2CCC(c3ccccc3)(c3ccccc3)CC2)[C@H]1c1cccc([N+](=O)[O-])c1 [S-(+)-Niguldipine hydrochloride]	0.566	0.562	0.0443	0.0164	-0.0556	-0.116	0.105	0.109	0.032	0.0169	0.00175	-0.0387	-0.0555	-0.128	-0.336	-0.283	-0.288	-0.329	-0.0121	0.0306	0.0867	0.111	0.113	0.151	0.317	0.268	0.569	0.592	0.608	0.623	0.527	0.552
CCOC(=O)C1=C[C@]2(CC)CCCN3CCc4c(n1c1ccccc41)[C@@H]32 [Vinpocetine (Cavinton)]	0.4	0.377	-0.0944	-0.0619	-0.0289	0.127	0.0303	0.0355	0.0149	0.00297	-0.107	-0.13	-0.129	-0.167	0.0294	-0.03	-0.0621	-0.112	-0.0659	-0.0355	-0.00313	0.159	0.000715	0.0172	0.0304	0.134	0.457	0.533	0.549	0.545	0.362	0.396
O=C(O)CC[C@H]1CC[C@@](c2cc(F)ccc2F)(S(=O)(=O)c2ccc(Cl)cc2)CC1	0.543	0.556	0.105	0.0715	-0.0926	-0.0883	0.0344	0.041	-0.0603	-0.0323	0.072	0.0162	-0.0366	-0.42	-0.186	-0.2	-0.179	-0.202	0.00844	0.0724	0.123	0.147	0.000893	0.0697	0.0856	0.142	0.613	0.631	0.645	0.643	0.453	0.522
CN(C)Cc1c(C(=O)NCCOc2ccc(C(=O)NO)cc2)oc2ccccc12	0.931	0.938	0.0311	0.0492	0.0509	-0.0158	0.972	0.985	0.987	0.988	-0.0928	-0.0394	-0.0793	-0.251	0.392	0.295	0.256	0.158	0.0477	0.0589	0.111	0.194	0.988	0.989	0.99	0.991	0.524	0.628	0.645	0.659	0.926	0.925
CC(C)(C)c1cnc(CSc2cnc(NC(=O)C3CCNCC3)s2)o1	0.373	0.353	-0.112	-0.121	-0.0865	-0.0439	0.946	0.962	0.971	0.978	-0.214	-0.262	-0.264	-0.28	-0.524	-0.411	-0.58	-0.723	-0.136	-0.0562	0.00872	0.121	0.955	0.966	0.975	0.983	0.484	0.533	0.556	0.564	0.267	0.359
CC(=O)O[C@@]12CO[C@@H]1C[C@H](O)[C@@]1(C)C(=O)[C@H](O)C3=C(C)[C@@H](OC(=O)[C@H](O)[C@@H](NC(=O)OC(C)(C)C)c4ccccc4)C[C@@](O)([C@@H](OC(=O)c4ccccc4)[C@H]21)C3(C)C [Docetaxel (Taxotere)]	0.985	0.987	0.953	0.965	0.974	0.978	0.964	0.972	0.977	0.98	0.953	0.967	0.973	0.973	0.949	0.964	0.969	0.971	0.96	0.971	0.977	0.983	0.966	0.977	0.982	0.985	0.968	0.982	0.985	0.988	0.967	0.979
COc1cc(Nc2ncc(F)c(Nc3ccc4c(n3)N(COP(=O)(O)O)C(=O)C(C)(C)O4)n2)cc(OC)c1OC	0.452	0.437	-0.000834	-0.000602	0.00162	0.0946	0.00804	-0.00449	-0.047	-0.0248	-0.112	-0.134	-0.185	-0.286	-0.0605	-0.0606	-0.107	-0.168	0.0179	0.0218	0.0539	0.209	-0.0117	0.00967	0.0277	0.162	0.382	0.517	0.542	0.553	0.413	0.448
Cc1[nH]c(/C=C2\C(=O)Nc3ccc(S(=O)(=O)Cc4c(Cl)cccc4Cl)cc32)c(C)c1C(=O)N1CCC[C@@H]1CN1CCCC1	0.381	0.376	-0.0448	-0.0348	-0.136	-0.363	-0.15	-0.0937	-0.118	-0.0292	-0.0942	-0.161	-0.228	-0.375	-0.272	-0.354	-0.323	-0.456	-0.098	-0.0543	-0.04	0.0103	-0.291	-0.156	-0.125	-0.00631	0.279	0.438	0.464	0.487	0.246	0.384
O=C(O)c1ccc2cc(-c3ccc(O)c(C45CC6CC(CC(C6)C4)C5)c3)ccc2c1	0.518	0.526	0.159	0.0954	-0.0581	-0.0515	0.757	0.836	0.861	0.877	0.00625	0.0377	-0.0188	-0.334	-0.285	-0.127	-0.181	-0.353	0.108	0.127	0.182	0.221	0.737	0.802	0.838	0.847	0.642	0.675	0.699	0.702	0.404	0.512
Cn1cnc([N+](=O)[O-])c1Sc1ncnc2[nH]cnc12 [Azathioprine (Azasan, Imuran)]	0.521	0.529	0.0201	-0.00369	0.00367	0.0444	0.0785	0.0404	0.00445	0.131	-0.0287	-0.0923	-0.12	-0.24	-0.168	-0.224	-0.259	-0.337	0.00188	0.0643	0.101	0.167	0.0755	0.0766	0.124	0.326	0.505	0.533	0.565	0.573	0.444	0.518
CCOC(=O)[C@@H](C)Oc1cccc2c(=O)n(CC(=O)Nc3ccc4c(c3)OCCO4)ccc12	0.427	0.414	-0.0226	-0.00751	0.0431	0.176	-0.114	-0.0578	-0.0945	-0.15	-0.12	-0.131	-0.182	-0.361	0.0368	-0.0449	-0.0731	-0.142	-0.0102	0.0168	0.0306	0.145	-0.139	-0.0327	-0.0266	-0.0505	0.384	0.517	0.542	0.536	0.305	0.424
NC(=O)Nc1sc(-c2ccc(F)cc2)cc1C(N)=O	0.413	0.434	0.0734	0.0553	0.0297	-0.262	0.197	0.229	0.176	0.239	-0.0481	-0.0689	-0.274	-0.781	-0.446	-0.283	-0.285	-0.444	0.0182	0.0728	0.0938	0.118	0.334	0.356	0.397	0.502	0.484	0.574	0.584	0.586	0.259	0.411
CS(=O)(=O)CCNCc1ccc(-c2ccc3ncnc(Nc4ccc(OCc5cccc(F)c5)c(Cl)c4)c3c2)o1 [Lapatinib Ditosylate (Tykerb)]	0.487	0.486	0.0817	0.081	0.00227	-0.0646	0.0164	0.0506	-0.0238	-0.169	-0.0232	0.00959	-0.0719	-0.295	-0.283	-0.179	-0.183	-0.291	0.108	0.154	0.199	0.225	0.0709	0.127	0.153	0.277	0.649	0.657	0.672	0.674	0.379	0.475
O=c1[nH]nc(Sc2ncc([N+](=O)[O-])s2)n1-c1ccc2c(c1)OCCO2	0.468	0.445	-0.0286	-0.0355	-0.112	-0.247	-0.00347	0.024	-0.0622	-0.12	0.00609	-0.0273	-0.0872	-0.35	-0.0796	-0.0567	-0.0833	-0.162	0.0134	0.0456	0.0435	0.142	0.369	0.406	0.362	0.409	0.41	0.525	0.54	0.553	0.424	0.457
